Results taken from the supplement of paper PMC12669032.
Values joined by “and” are separate entries in the source; they are usually repeats but may differ in a detail not shown here. Equal values may be shown once. Unmarked numbers belong to inactive results.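 How the source made its calls: active = AUC reduced over 20% with Padj below 0.05 in at least 2 of 3 replicates; inactive = otherwise.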

What follows are compounds tested on Roseburia intestinalis (assay: growth AUC relative to DMSO control (median of replicates) (fraction); higher = more growth (less inhibition), active = hit call of the paper). Settings: 20 µM; 24 h.
Outline: (§1)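 For each compound at 20 µM (1% DMSO), gut bacterial monocultures seeded at OD600 0.05 grew anaerobically in mGAM at 37 °C in round-bottom 96-well plates. Hourly OD600 readings over 24 h gave growth curves whose minimum OD was set to 0. Area under these curves was normalised to the plate median of solvent-only wells, or to row and column medians on the industrial chemical plate. Values are medians of three biological replicates grown on separate days.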
With `O=[N+]([O-])/N=C1\NCCN1Cc1ccc(Cl)nc1` the “growth AUC” value was 0.955. In the case of `Fc1ccc(Oc2ccnc3cc(Cl)cc(Cl)c23)cc1`, the “growth AUC” value is reported as 1.02. In the case of `COP(=O)(NC(C)=O)SC` (stereo unspecified), the “growth AUC” value is reported as 1.01. For `C=CCOC(Cn1ccnc1)c1ccc(Cl)cc1Cl.O=S(=O)(O)O` (stereo unspecified), the “growth AUC” value was 0.261 (active). In the case of `O=c1oc2ccccc2c(O)c1C(CC(O)c1ccc(-c2ccc(Br)cc2)cc1)c1ccccc1` (stereo unspecified), the “growth AUC” value is reported as 0.654 (active). `CCCCN(CC)C(=O)SCCC` was tested, and the “growth AUC” value was 1.03. In the case of `CC(Oc1ccc(Oc2ccc(C(F)(F)F)cn2)cc1)C(=O)O` (stereo unspecified), the “growth AUC” value is reported as 0.908. `CS(=O)(=O)NC(=O)c1cc(Oc2ccc(C(F)(F)F)cc2Cl)ccc1[N+](=O)[O-]` was tested, and the “growth AUC” value was 0.966. In the case of `CC(Oc1ccc(Oc2ccc(Cl)cc2Cl)cc1)C(=O)O` (racemic), the “growth AUC” value is reported as 0.989. `CCOP(=O)(OCC)ON1C(=O)c2cccc3cccc(c23)C1=O` was tested, and the “growth AUC” value was 0.9. With `CC(Oc1cc(Cl)c(Cl)cc1Cl)C(=O)O` (stereo unspecified) the “growth AUC” value was 0.935. For `N#CN=C1SCCN1Cc1ccc(Cl)nc1`, the “growth AUC” value was 1.01. For `CC(C)(C)[C@@H](O)[C@H](Oc1ccc(Cl)cc1)n1cncn1`, the “growth AUC” value was 1.08. In the case of `CCOC(=O)CCN(SN(C)C(=O)Oc1cccc2c1OC(C)(C)C2)C(C)C`, the “growth AUC” value is reported as 1.02. With `CS(=O)(=O)c1ccc(C(=O)C2C(=O)CCCC2=O)c([N+](=O)[O-])c1` the “growth AUC” value was 0.976. With `O=c1oc2ccccc2c(O)c1C1CCCc2ccccc21` (stereo unspecified) the “growth AUC” value was 1. `Cc1cc(Cl)ccc1OCC(=O)O` was tested, and the “growth AUC” value was 1.02. For `CCOCn1c(-c2ccc(Cl)cc2)c(C#N)c(Br)c1C(F)(F)F`, the “growth AUC” value was 0.983. With `CCCCCCCCCc1ccc(O)cc1` the “growth AUC” value was 0.897. In the case of `OC(Cc1ccccc1Cl)(Cn1cncn1)C1(Cl)CC1` (stereo unspecified), the “growth AUC” value is reported as 1.05. In the case of `Cc1cc(Cl)ccc1O[C@H](C)C(=O)O`, the “growth AUC” value is reported as 0.898. In the case of `CC1=C(C(=O)Nc2ccccc2)S(=O)(=O)CCO1`, the “growth AUC” value is reported as 0.989. With `Cc1nc(N(C)C=O)nc(OC(=O)N(C)C)c1C` the “growth AUC” value was 0.964. In the case of `C[C@@H](Oc1ccc(Oc2ccc(C(F)(F)F)cn2)cc1)C(=O)O`, the “growth AUC” value is reported as 0.99. In the case of `Cc1nnc(-c2ccccc2)c(=O)n1N`, the “growth AUC” value is reported as 0.97. In the case of `CNC(=O)ON=C(C)C(C)SC` (stereo unspecified), the “growth AUC” value is reported as 0.949. `CC1(C)CON(Cc2ccccc2Cl)C1=O` was tested, and the “growth AUC” value was 0.896. With `CN1COCN(Cc2cnc(Cl)s2)/C1=N/[N+](=O)[O-]` the “growth AUC” value was 0.952. In the case of `Nc1c(Cl)cc([N+](=O)[O-])cc1Cl`, the “growth AUC” value is reported as 0.925. With `COC(=O)[C@@H](C)N(C(=O)Cc1ccccc1)c1c(C)cccc1C` the “growth AUC” value was 1.01. `COC(=O)/C=C(/C)OP(=O)(OC)OC` was tested, and the “growth AUC” value was 1.02 and 0.985. In the case of `CCOP(=O)(OCC)Oc1ccc([N+](=O)[O-])cc1`, the “growth AUC” value is reported as 1.03. With `Clc1ccccc1-c1nnc(-c2ccccc2Cl)nn1` the “growth AUC” value was 1.1. `CCOP(=O)(OCC)O/C(=C\Cl)c1ccc(Cl)cc1Cl` was tested, and the “growth AUC” value was 1.06. In the case of `CSc1nc(N=[N+]=[N-])nc(NC(C)C)n1`, the “growth AUC” value is reported as 1.1. `CNC(=O)/C=C(\C)OP(=O)(OC)OC` was tested, and the “growth AUC” value was 1.07. With `COCc1c(F)c(F)c(COC(=O)[C@@H]2[C@@H](C=C(Cl)Cl)C2(C)C)c(F)c1F` the “growth AUC” value was 0.979. In the case of `BrCCBr`, the “growth AUC” value is reported as 1.06.

Each compound was assayed on Streptococcus salivarius in the same assay as above. Settings: 20 µM; 24 h.
Outline: as §1
`O=[N+]([O-])/N=C1\NCCN1Cc1ccc(Cl)nc1` was tested, and the “growth AUC” value was 0.97. For `Fc1ccc(Oc2ccnc3cc(Cl)cc(Cl)c23)cc1`, the “growth AUC” value was 0.956. In the case of `COP(=O)(NC(C)=O)SC` (stereo unspecified), the “growth AUC” value is reported as 1.01. In the case of `C=CCOC(Cn1ccnc1)c1ccc(Cl)cc1Cl.O=S(=O)(O)O` (stereo unspecified), the “growth AUC” value is reported as 0.953. For `O=c1oc2ccccc2c(O)c1C(CC(O)c1ccc(-c2ccc(Br)cc2)cc1)c1ccccc1` (stereo unspecified), the “growth AUC” value was 0.553 (active). In the case of `CCCCN(CC)C(=O)SCCC`, the “growth AUC” value is reported as 0.996. For `CC(Oc1ccc(Oc2ccc(C(F)(F)F)cn2)cc1)C(=O)O` (stereo unspecified), the “growth AUC” value was 0.93. `CS(=O)(=O)NC(=O)c1cc(Oc2ccc(C(F)(F)F)cc2Cl)ccc1[N+](=O)[O-]` was tested, and the “growth AUC” value was 0.917. For `CC(Oc1ccc(Oc2ccc(Cl)cc2Cl)cc1)C(=O)O` (racemic), the “growth AUC” value was 0.934. `CCOP(=O)(OCC)ON1C(=O)c2cccc3cccc(c23)C1=O` was tested, and the “growth AUC” value was 1.03. For `CC(Oc1cc(Cl)c(Cl)cc1Cl)C(=O)O` (stereo unspecified), the “growth AUC” value was 0.976. `N#CN=C1SCCN1Cc1ccc(Cl)nc1` was tested, and the “growth AUC” value was 1.01. In the case of `CC(C)(C)[C@@H](O)[C@H](Oc1ccc(Cl)cc1)n1cncn1`, the “growth AUC” value is reported as 1.04. With `CCOC(=O)CCN(SN(C)C(=O)Oc1cccc2c1OC(C)(C)C2)C(C)C` the “growth AUC” value was 0.998. `CS(=O)(=O)c1ccc(C(=O)C2C(=O)CCCC2=O)c([N+](=O)[O-])c1` was tested, and the “growth AUC” value was 1.03. With `O=c1oc2ccccc2c(O)c1C1CCCc2ccccc21` (stereo unspecified) the “growth AUC” value was 1.01. `Cc1cc(Cl)ccc1OCC(=O)O` was tested, and the “growth AUC” value was 0.983. With `CCOCn1c(-c2ccc(Cl)cc2)c(C#N)c(Br)c1C(F)(F)F` the “growth AUC” value was 0.944. In the case of `CCCCCCCCCc1ccc(O)cc1`, the “growth AUC” value is reported as 0.927. `OC(Cc1ccccc1Cl)(Cn1cncn1)C1(Cl)CC1` (stereo unspecified) was tested, and the “growth AUC” value was 0.998. With `Cc1cc(Cl)ccc1O[C@H](C)C(=O)O` the “growth AUC” value was 0.988. With `CC1=C(C(=O)Nc2ccccc2)S(=O)(=O)CCO1` the “growth AUC” value was 0.979. In the case of `Cc1nc(N(C)C=O)nc(OC(=O)N(C)C)c1C`, the “growth AUC” value is reported as 0.999. `C[C@@H](Oc1ccc(Oc2ccc(C(F)(F)F)cn2)cc1)C(=O)O` was tested, and the “growth AUC” value was 1.05. In the case of `Cc1nnc(-c2ccccc2)c(=O)n1N`, the “growth AUC” value is reported as 1.06. With `CNC(=O)ON=C(C)C(C)SC` (stereo unspecified) the “growth AUC” value was 0.924. `CC1(C)CON(Cc2ccccc2Cl)C1=O` was tested, and the “growth AUC” value was 0.87. With `CN1COCN(Cc2cnc(Cl)s2)/C1=N/[N+](=O)[O-]` the “growth AUC” value was 1.02. `Nc1c(Cl)cc([N+](=O)[O-])cc1Cl` was tested, and the “growth AUC” value was 0.956. In the case of `COC(=O)[C@@H](C)N(C(=O)Cc1ccccc1)c1c(C)cccc1C`, the “growth AUC” value is reported as 0.958. In the case of `COC(=O)/C=C(/C)OP(=O)(OC)OC`, the “growth AUC” value is reported as 0.944 and 1. For `CCOP(=O)(OCC)Oc1ccc([N+](=O)[O-])cc1`, the “growth AUC” value was 1.01. For `Clc1ccccc1-c1nnc(-c2ccccc2Cl)nn1`, the “growth AUC” value was 0.984. In the case of `CCOP(=O)(OCC)O/C(=C\Cl)c1ccc(Cl)cc1Cl`, the “growth AUC” value is reported as 0.982. For `CSc1nc(N=[N+]=[N-])nc(NC(C)C)n1`, the “growth AUC” value was 1.07. In the case of `CNC(=O)/C=C(\C)OP(=O)(OC)OC`, the “growth AUC” value is reported as 1.04. For `COCc1c(F)c(F)c(COC(=O)[C@@H]2[C@@H](C=C(Cl)Cl)C2(C)C)c(F)c1F`, the “growth AUC” value was 0.986. With `BrCCBr` the “growth AUC” value was 1.01.
